48 molecules from PubChem BioAssay AID1347417 (National Center for Advancing Translational Sciences (NCATS), 2020) can be followed below.

In all, about 120,000 compounds went through this assay and about 5,300 (4.4%) were called active. Roughly 22% stayed inconclusive and do not appear here. Shown is part of a subset that was picked to be rich in actives. A call without a number means that no potency is given here. Values without a mark were called inactive. Calls come from the whole dose curve; as a rule, active = well fitted inhibition curve with a large enough effect; inconclusive = small, poorly fitted or top-dose-only effect; inactive = no such curve, though single readings can be large or run the other way.
Potency is the fitted concentration of half-maximal effect.

The assay can be described thus: qHTS Primary assay for Inhibitors of Plasmodium falciparum Dd2 growth in vitro. Note: nearly all actives have a fitted effect of over 65% in size. The conditions noted are these: P. falciparum Dd2 growth, SYBR Green, 72 h; series mostly up to 28.9 µM. The text has this:
Malaria, a parasitic disease spread to humans through the bite of a Plasmodium infected Anopheles mosquito, continues to be a global health burden affecting millions of people, with an estimated 228 million cases and 405,000 deaths in 2018. Concerns about safety and limitations of current antimalarial treatments strongly emphasize the need to develop new therapeutic options. The scarce number of chemotypes and validated drug targets with efficacy against the liver stage, have hindered development of new antimalarials. To address this, a chemoprophylactic drug discovery effort was conducted through a combined phenotypic high-throughput asexual blood stage and liver stage screen, providing a robust foundation to identify liver-stage active lead chemotypes. Compounds were initially screened against Plasmodium falciparum Dd2 strain parasites using a in vitro SYBRGreen-1 based 72 hr proliferation assay to identify novel chemotypes to advance to liver stage assays. NIH/NCATS Early Translation Branch Assay Submitter (PI): Anton Simeonov Ph.D.
Malaria-vivax Assay Protocol: PROTOCOL TABLE (as described by Inglese et al., 2007) SEQUENCE No. (e.g., 1, 2, 3, etc.); […] (e.g., Cells, Incubation, Reagent, etc.); VALUE; DESCRIPTION SEQUENCE, Parameter, Description 1; Reagent; 3 uL complete malaria growth medium, 1536 TC treated Black clear bottom plate 2; Controls; 23 nL positive control artesunate (300 nM final) to column 1; Neutral control DMSO to columns 2-4 3; Compound; 23 nL of compounds in dose response concentration (29 uM to 0.5 nM final) 4; Reagent; 5 uL malaria infected red blood cells (2.5% hematocrit final, 0.3% parasitemia 5; Time; 72 hours at 37C (5% O2, 5% CO2, 90% N2; 95% Rh) 6; Reagent; 2 uL lysis buffer/SYBRGreen-1, 25 sec shake immediately following dispense 7; Time; ~16 hours at 37C (5% O2, 5% CO2, 90% N2; 95% Rh) 8; Detector; EnVision (PerkinElmer) bottom read at 485/14nm excitation and 535/25 nm emission NOTES (numbers refer to sequence above): 1; Complete Malaria Growth Media: 1X RPMI-1640 w/L-glutamine, 5.5g/L Albumax II, 367 uM Hypoxanthine, 25 mM HEPES, 0.25% Sodium Bicarbonate, 35 uM Gentamicin sulfate 2; Controls were added using the Kalypsis Pintool (Wako USA) equipped with 1536 pinhead 3; Compounds were added in a 7-point, titration with a high final concentration of 29 uM by Pintool from seven inter-plate titrations of library plates and two DMSO control plates at the beginning and end (see Yasgar et al., 2008). 4; Red blood cells infected with Plasmodium falciparum Dd2 parasites were used. 6; Lysis buffer: 20 mM Tris-HCl, 10 mM EDTA, 0.16% Saponin, 1.6% Triton-X, 10X SYBR Green. REFERENCE: Inglese J, Shamu CE, Guy RK. 2007. Reporting data from high-throughput screening of small-molecule libraries. Nat Chem Biol. doi:10.1038/nchembio0807-438 Yasgar A, Shinn P, Jadhav A, Auld D, Michael S, Zheng W, Austin CP, Inglese J, Simeonov A. 2008. Compound Management for Quantitative High-Throughput Screening. J Lab Autom 13:79-89. doi:10.1016/j.jala.2007.12.004
In general terms: qHTS replaces the single test concentration by a dilution series.
Turning to `CCCCC(CC)CNC(=O)C1CCN(S(=O)(=O)c2cccc3nsnc23)CC1` (stereo not drawn), the Potency result was “inactive”.

Consider `CCOc1ccc(C(=O)N2CCN(c3cc(-c4cccs4)[nH]n3)CC2)cc1`, for which the Potency result is “inactive”.

Turning to `Cc1cc(Nc2cccc(C(F)(F)F)c2)nc2ccc(NC(=O)c3ccc(=O)[nH]c3)cc12`, the Potency was 3.98 µM (active).

As for `Cc1ccc(-n2c(=O)c3cccnc3n2CC(=O)Nc2ccccc2C(F)(F)F)cc1C`, the Potency was 8.91 µM (active).

Regarding `Clc1ccc(-c2nnc3n2CCN(Cc2cccc4ccccc24)C3)cc1`, the Potency result is “inactive”.

Consider `COc1ccc(NC(=O)C2CCCN(S(=O)(=O)c3cccc4nonc34)C2)cc1Cl` (stereo not drawn), for which the Potency result is “inactive”.

In the case of `CN(C1CCc2nn(C)c(=O)n2CC1)S(=O)(=O)c1ccc2c(c1)OCCO2` (stereo not drawn), the Potency entry is “inactive”.

Regarding `CCOC(=O)c1ccc(NC(=O)CCS(=O)(=O)c2ccc3c(c2)oc(=O)n3C)cc1`, the Potency result was “inactive”.

For `COc1ccc(-c2cc([C@H]3CN4CC[C@H]3C[C@@H]4CNC(=O)c3ccccc3)n(C)n2)cc1OC`, the Potency was 11.2 µM (active).

As for `COCCn1ncc(N2CCC(C(=O)NCc3ccc(C)o3)C2)cc1=O` (stereo not drawn), the Potency result was “inactive”.

Regarding `Cc1ccc(NC(=O)c2cc3n(n2)CC(c2ccc4c(c2)OCO4)OC3)cc1C` (stereo not drawn), the Potency result is “inactive”.

On to `O=C(c1ccsc1)N1CCCn2cc(-c3ccc4c(c3)OCO4)nc21`, for which the Potency entry was “inactive”.

On to `O=C(Cc1ccc(Oc2ccccc2)cc1)N1CC(COc2ccccc2)C2(C1)CN(C(=O)c1cn[nH]c1)C2` (stereo not drawn), for which the Potency entry was “inactive”.

`COc1cccc(OCc2nnc(C(=O)N3CCC[C@@H]3c3cccc(F)c3)n2-c2ccccc2)c1`: the Potency entry was “inactive”.

Take `Cc1ccc(CN2C[C@H]3CN(C(=O)c4ccc5c(c4)OCO5)CCN3C2=O)cc1`: the Potency entry is “inactive”.

Take `CCc1nc(-c2cc(S(=O)(=O)N3CCN(c4ccc(OC)cc4)CC3)ccc2OC)no1`: the Potency entry was “inactive”.

Take `CCc1ccc(Sc2cc(C(=O)NCCCOC(C)C)c3ccccc3n2)cc1`: the Potency entry is “inactive”.

For `O=c1n(-c2ccncc2)nc2n1CCN([S+](=O)([O-])c1cccc(C(F)(F)F)c1)C2`, the Potency result is “inactive”.

For `Cn1c(=O)c(=O)n(C)c2cc(NC(=O)c3ccccc3Br)ccc21`, the Potency entry is “inactive”.

On to `CC(C)c1nc2c(c(-c3ccc(O)cc3)n1)CN(C(=O)Nc1ccccc1)CC2`, for which the Potency result was “inactive”.

For the molecule `N#CCCN1CCN(C(=O)c2cn3ccnc(-c4ccccc4)c3n2)CC1`, the Potency result was “inactive”.

`COc1ccc(C2=NOC3(CCCN([S+](=O)([O-])c4ccccc4)C3)C2)cc1` (stereo not drawn): the Potency entry was “inactive”.

Turning to `COc1ccc(-c2ccc3ncn(Cc4ccccc4)c(=O)c3n2)cc1OC`, the Potency result was “inactive”.

As to `CC(C)Cn1c(-c2ccc(S(=O)(=O)N3CCOCC3)cc2)csc1=Nc1cc(Cl)ccc1Cl`, the Potency is 10 µM (active).

For `COc1cc2c(cc1OCc1ccncc1)NC(=O)C21CCN(c2ncccn2)CC1`, the Potency result was “inactive”.

As for `C=C(C)COc1ccccc1C(=O)NC(C(=O)O)c1c(C)n[nH]c1C` (stereo not drawn), the Potency result was “inactive”.

Turning to `COc1cccc(NC(=O)c2c(OC)cc(=O)n3c2CCCC3)c1`, the Potency entry is “inactive”.

In the case of `COc1cccc(C(=O)N2CCC(N3C[C@H](O)C[C@H]3C(=O)N3CCC(N4CCCCC4)CC3)CC2)c1`, the Potency entry was “inactive”.

As to `Cc1cccc(-c2cccc(CN)c2)c1`, the Potency was 11.2 µM (active).

As for `COc1ccc(-c2nc(C)nc3c2CN([S+](=O)([O-])c2onc(C)c2C)CC3)cc1`, the Potency entry was “inactive”.

Turning to `COCCn1nnnc1C1CC2(CCOCC2)C(=O)N1Cc1ccc(SC)cc1` (stereo not drawn), the Potency entry is “inactive”.

Regarding `COC(=O)c1cccc(NC(=O)N2CCC3(CCC(=O)N(Cc4ccccc4)CC3)CC2)c1`, the Potency result is “inactive”.

With `Cc1cc(CN(C)C(=O)C2C3C(=O)N(Cc4ccc(C)c(C)c4)C[C@@]34C=C[C@@H]2O4)no1` (stereo partly drawn), the Potency result is “inactive”.

Consider `Cc1ccc(-c2nnc(Nc3ccc(OCC(N)=O)cc3)c3ccccc23)cc1S(=O)(=O)NCC1CCCO1` (stereo not drawn), for which the Potency is 1.12 µM (active).

With `CCNC(=O)[C@@H]1C[C@H](N)CN1C(=O)[C@@H](C)c1ccc2cc(OC)ccc2c1`, the Potency entry is “inactive”.

Consider `COCCN1C(=O)[C@H]2CN(Cc3ccsc3)C[C@H]2C1=O`, for which the Potency entry is “inactive”.

In the case of `O=C(O)Cn1ccc2cc(OCCc3cccc(-c4cccnc4)c3)cnc21`, the activity, negative = inhibition was 1.28% [at 44.1 µM].

Regarding `C[C@H](C(=O)N1Cc2ccccc2CC2(CCN(Cc3ccncc3)CC2)C1)c1ccccc1`, the Potency is 11.2 µM (active).

`O=C(C1CCCC1)N1CCCC(c2noc(COc3ccccc3)n2)C1` (stereo not drawn): the Potency is 8.91 µM (active).

Take `Cc1ncc2n1C(=O)N(C1CCN(C(=O)c3ccc(Cl)cc3)CC1)C2`: the Potency result is “inactive”.

As to `COCC(=O)NC[C@H]1CCN(Cc2cn(C)c3ccccc23)C[C@H]1N(C)C`, the Potency result was “inactive”.

As to `CCOC(=O)c1c(NC(=O)c2ccc(S(=O)(=O)N3CCCC(C)C3)cc2)sc2c1CCN(C(C)C)C2` (stereo not drawn), the Potency is 7.94 µM (active).

Take `CCC1=Nc2cc(C(=O)NCC(C)c3ccccc3)ccc2Sc2ccc(C)cc21` (stereo not drawn): the Potency was 11.2 µM (active).

For the molecule `Cn1cnc(S(=O)(=O)N2[C@H]3CC[C@@H]2c2cnc(-c4ccc(F)cc4)nc2C3)c1`, the Potency entry was “inactive”.

On to `COc1cccc(C(=O)c2sc3nc(-c4ccccc4)cc(C(F)(F)F)c3c2N)c1`, for which the Potency entry is “inactive”.

For the molecule `COc1cc2nc(SCC(=O)Nc3ccccc3F)n3nc(-c4ccccc4)nc3c2cc1OC`, the Potency result was “inactive”.

Consider `O=C(Cc1cccc(Cl)c1)NCc1nnc2ccc(-c3ccccc3)nn12`, for which the Potency entry is “inactive”.

For the molecule `Cc1ccc(C(=O)N2CC[C@H](CO)[C@H](NC(=O)C3CC3)C2)cn1`, the Potency result was “inactive”.
